# High-throughput results deposited in PubChem BioAssay by National Center for Advancing Translational Sciences (NCATS).
# Shown are actives, neighbours in structure and some others; about 0.4% of the full set was active somewhere.
# TRPML1 ag: agonists of human TRPML1 channel; activation, % (concentration not given with the values); hit rate 0.12% among 410,000; TRPML1-expressing cells, Ca2+ dye fluorescence, FDSS; Q9GZU1; in the data active = activation above about 50%; inconclusive = mostly about 30% to 49%; note: 0% is about no effect
#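 Tet-induced TRPML1-DL cells, 1,500 per well, cultured overnight, were loaded with a no-wash Ca2+ dye for 45–90 min. Calcium fluorescence was recorded on the FDSS for 110 s after compound addition, before the EC80 agonist (4 uM 54-4) was added.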
# TRPV1 PAM: human TRPV1 potentiation; potentiation, % at 8.33 µM; Q8NER1; TRPV1-expressing cells, Fluo-8 calcium influx, capsaicin EC20 potentiation; hit rate 0.02% among 320,000; in the data active = potentiation above about 80%; inconclusive = between about 30% and that limit; note: 0% is about no effect
# Target sequence (Q8NER1 whole entry, looked up): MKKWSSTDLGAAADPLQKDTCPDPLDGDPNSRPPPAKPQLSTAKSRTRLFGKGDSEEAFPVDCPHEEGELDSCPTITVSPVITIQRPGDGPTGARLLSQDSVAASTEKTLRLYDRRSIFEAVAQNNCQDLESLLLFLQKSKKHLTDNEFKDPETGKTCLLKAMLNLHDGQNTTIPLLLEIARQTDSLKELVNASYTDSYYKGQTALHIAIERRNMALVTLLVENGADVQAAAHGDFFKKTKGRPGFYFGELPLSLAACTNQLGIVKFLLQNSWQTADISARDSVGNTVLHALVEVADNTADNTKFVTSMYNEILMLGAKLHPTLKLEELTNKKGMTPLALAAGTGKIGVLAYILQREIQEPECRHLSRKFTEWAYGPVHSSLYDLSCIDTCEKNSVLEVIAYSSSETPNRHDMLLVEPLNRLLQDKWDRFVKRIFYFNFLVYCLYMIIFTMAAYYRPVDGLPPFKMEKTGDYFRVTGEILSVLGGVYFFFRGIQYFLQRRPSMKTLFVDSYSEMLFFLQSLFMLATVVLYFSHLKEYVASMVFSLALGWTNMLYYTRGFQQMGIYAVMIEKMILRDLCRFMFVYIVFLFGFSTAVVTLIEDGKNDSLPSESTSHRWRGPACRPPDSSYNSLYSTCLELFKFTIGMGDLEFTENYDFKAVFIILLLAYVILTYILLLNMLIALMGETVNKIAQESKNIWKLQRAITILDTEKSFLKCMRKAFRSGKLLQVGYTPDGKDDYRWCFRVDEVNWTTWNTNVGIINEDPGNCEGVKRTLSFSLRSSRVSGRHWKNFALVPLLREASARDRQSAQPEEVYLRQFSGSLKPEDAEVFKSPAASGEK
#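 TRPV1-expressing cells were cultured overnight at 35.5C and loaded with Fluo-8 calcium dye for 40 to 90 min at room temperature. After a 10 s baseline, compound was added and calcium influx was read kinetically for 3 min (ex 480/em 520 nm).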
# USP1-UAF1 inh: blocks the human USP1/UAF1 deubiquitinase complex; hit rate 0.23% among 390,000; Potency, µM (titrated, usually from 57.1 µM), inactives show top-dose activity change, negative = inhibition, usual class: inhibitors; recombinant USP1/UAF1, Ub-Rhodamine cleavage fluorescence; O94782; active = well fitted inhibition curve with a large enough effect; inconclusive = small, poorly fitted or top-dose-only effect; inactive = no such curve, though single readings can be large or run the other way; note: potency is the fitted concentration of half-maximal effect; % is set by controls: 0 for no effect and ±100 for the full control effect; nearly all actives have a fitted effect of over 60% in size
#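 Step one: compound is pinned into 1nM USP1/UAF1 in HEPES pH 7.8 buffer with TCEP. Step two: 15 min room-temperature incubation. Step three: Ub-Rho (150nM final) starts cleavage, tracked by fluorescence over six one-minute reads.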
# TRPML1 inh: blocks the human TRPML1 channel. Q9GZU1. TRPML1-inducible cells, Ca2+ dye fluorescence, FDSS; stronger effect = lower value; inhibition of EC80 agonist-evoked calcium signal. activity change, negative = inhibition, % (test concentration not listed). hit rate 0.02% among 390,000; in the data active = activity change below about -50%; inconclusive = between about -30% and that limit;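 note: stimulus is agonist 54-4 at its EC80 concentration; % is set by controls: 0 for no effect and ±100 for the full control effect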
#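 TRPML1-DL cells, Tet-induced overnight (~16 h, 37 °C) at 1,500 cells/well, were loaded with Ca8 no-wash dye plus quencher for 45-90 min at room temperature. Compounds were pinned during FDSS kinetic reading; agonist 54-4 at EC80 (4 uM final) then added.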
# TRPV1 agonist: activates the human vanilloid receptor TRPV1. Q8NER1. TRPV1-expressing cells, Fluo-8 calcium influx, agonist mode. hit rate 0.19% among 320,000. activation, % at 8.33 µM. AID 540275; in the data active = activation above about 80%; inconclusive = between about 30% and that limit; note: 0% is about no effect
#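 Fluo-8 calcium influx in TRPV1-expressing cells, kinetic read (ex 480/em 520 nm). Compound added and read 3 min for agonist activity, followed by capsaicin at EC20 final and 2 min further read for enhancement.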
# Numbers without * were called inactive; ? = inconclusive; . = no result given.
SMILES,TRPML1 ag,TRPV1 PAM,USP1-UAF1 inh,TRPML1 inh,TRPV1 agonist
CC1CN(C(=O)COC(=O)c2ccc3ccccc3c2)CC(C)O1 (stereo not given),0,.,-22%,-13,.
Nc1cc(OCC(F)(F)F)cc([N+](=O)[O-])c1,1,-5,-12%,25,-2
CC1CCC2(CC1)NC(=O)N(CC(=O)NC1(C#N)CCCCC1)C2=O (stereo not given),0,9,-16%,4,-2
CC(Oc1ccccc1)c1ccnc2nc(/N=C/N(C)C)nn12 (stereo not given),1,-1,-1%,-20,-1
Cc1ccc(F)c(NC(=O)/C(C#N)=C(\O)c2ccc(C(C)(C)C)cc2)c1,1,7,22µM*,-5,1
Cc1ccc(Nc2nc(C)nc3c2oc2ccccc23)cc1,3,-11,-13%,1,88*
C[C@H](CO)N1C[C@H](C)[C@@H](CN(C)Cc2cccc(C(=O)O)c2)OCc2cnnn2CCCC1=O,0,.,?,-5,.
CCOC(=O)C1=C(c2ccccc2)N=c2s/c(=C\c3ccco3)c(=O)n2C1c1cccs1 (stereo not given),3,9,-13%,-15,20
CCOc1ccc2nc3cc(N=Nc4ccc(N)nc4N)ccc3c(N)c2c1,6,.,16µM*,10,.
COc1ccc(/C=C/C(=O)OCC(=O)NCc2ccccc2)cc1OC,1,19,-7%,6,0
COc1cccc(NC(=O)c2sc3nc(C)c(C(=O)Nc4ccc(C)cc4C)c(-c4ccco4)c3c2N)c1,5,.,35µM*,4,.
COc1ccc(N2CCN(C(c3ccccc3)c3nnnn3C(C)(C)C)CC2)cc1 (stereo not given),2,.,.,.,.
CC[C@]12C(=O)N(C)C[C@H]([C@@H]3C(=O)N(C)C(=O)[C@@H]31)N2C(=O)c1ccc(C(F)(F)F)cc1,0,.,-10%,2,.
CC(OC(=O)C1CCN(S(=O)(=O)c2ccc(C(C)(C)C)cc2)CC1)C(=O)N(C)C1CCCCC1 (stereo not given),95*,.,-4%,-17,.
Cc1nn(CCCC(=O)Nc2cccc(C(F)(F)F)c2)c(=O)c2nn(-c3ccccc3)c(C)c12,0,.,-9%,-9,.
Cc1cc2oc(=O)cc(Cn3ncc(Cl)c(Cl)c3=O)c2cc1Cl,0,-6,?,9,5
COC(=O)[C@@H](c1ccccc1)N(C)S(=O)(=O)c1cccc(S(=O)(=O)N(C)[C@@H](C(=O)OC)c2ccccc2)c1,74*,17,?,-22,-3
C/C(=N/NC(=O)c1ccncc1)c1ccc(NC(=O)c2ccccc2)cc1,0,-13,-2%,26,?
CN(C)c1ccc(C=c2c3ccccc3n3c2c2ccccc2[n+]3C)cc1,1,.,?,4,.
CC(C)(C)c1ccc2c(c1)OC(C(=O)N/N=C\c1ccncc1)CO2 (stereo not given),1,-5,-22%,21,109*
COc1ccc(/C=C2\SC(=S)N(CCC(=O)N3CCCCC3)C2=O)cc1,0,0,-5%,-15,-2
Cc1cc(O)c(C(C)C)cc1N=Cc1ccc(N(C)C)cc1,0,.,32µM*,13,.
COC(=O)/C=C1\SC(=Nc2ccc(Cl)c(Cl)c2)NC1=O,1,15,-14%,26,-6
CCCCn1nnnc1C(c1ccccc1)N1CCN(c2ncc(C(F)(F)F)cc2Cl)CC1 (stereo not given),68*,.,.,.,.
O=c1cccccc1NCc1ccccc1,0,0,-13%,5,-2
SMILES,TRPML1 ag,TRPV1 PAM,USP1-UAF1 inh,TRPML1 inh,TRPV1 agonist
O=[N+]([O-])c1ccc(-c2cnc(SC(c3ccccc3)c3ccccc3)[nH]2)cc1,1,2,-21%,11,1
Cc1cc2c(=Cc3ccc(N(C)C)cc3)c3ccccc3n2[n+]1C,0,.,?,13,.
O=C(O)CC(C(=O)O)N1C(=O)/C(=C/C=C/c2ccco2)SC1=S (stereo not given),0,-3,?,-10,-4
COc1ccc(-c2cc3c(o2)CCCC3OCCN2CCOCC2)cc1 (stereo not given),-1,.,.,.,.
O=C1C=CC(=O)c2c(O)c(N3CCN(CCO)CC3)c(Cl)c(O)c21,4,.,2.8µM*,-4,.
Cc1cc(/C=C2\Cc3ccccc3C2=O)c(C)n1-c1ccccc1,2,-1,-21%,-9,86*
COc1ccc(OC)c(/C=C2/Sc3ccccc3C2=O)c1,54*,16,28µM*,-12,?
O=C(Nc1cccc(N=Cc2cc(Br)cc(Br)c2O)c1)c1ccco1,2,-4,28µM*,10,3
O=C(COc1ccc(F)cc1Br)Nc1ccccc1N1CCOCC1,71*,-5,-19%,-10,?
COc1ccc(N2C(=O)[C@@H]3[C@H](C2=O)[C@H]2c4ccccc4C=CN2[C@@H]3C(C)=O)cc1,1,3,16µM*,-15,-4
CC1(C)CN(c2ccc(Br)cc2Br)C1=O,1,-4,-5%,0,5
CC(=O)c1cc(-c2ccc(F)cc2)n(CCC(=O)Nc2cccc(C)n2)c1C,0,-17,-23%,-3,23
Cc1ccc(N2C(=O)C(F)(F)C2c2ccccc2)cc1 (stereo not given),63*,-3,-22%,-20,15
O=C(NCc1ccncc1)C1CCCN(S(=O)(=O)c2cc(Cl)ccc2Cl)C1 (stereo not given),0,-18,-7%,20,87*
O=S(=O)(Nc1cc2nc3ccccc3nc2n1Cc1ccccc1)c1ccc(Cl)cc1,17,5,25µM*,4,16
CN(C)C(CNC(=O)c1cc2ccccc2oc1=O)c1ccccc1 (stereo not given),0,-24,-21%,9,7
O=C(Nc1ccc2c(c1)Cc1ccccc1-2)c1ccncc1,-1,-12,-17%,6,81*
O=c1c(O)c(-c2cccs2)oc2ccc(Cl)cc12,59*,-13,25µM*,-8,?
C[n+]1c(-c2ccccc2)cc2c(=Cc3ccc([N+](=O)[O-])cc3)c3ccccc3n21,0,.,3.5µM*,26,.
COC(=O)c1ccccc1NC(=S)N(Cc1ccc2c(c1)OCO2)Cc1cc2cc(C)ccc2[nH]c1=O,0,2,-23%,-13,-2
COc1ccc(/C=C(\C#N)C(=O)NCC2CCCO2)cc1OC (stereo not given),-1,-1,-19%,-14,7
CCOc1cc(C(=O)NCc2nnc(SCC(=O)OC)n2C)cc(OCC)c1OCC,0,23,-17%,-7,2
CCN(CC)CCN(Cc1cc2cc(C)ccc2[nH]c1=O)C(=O)Nc1ccccc1OC,2,88*,4%,-2,-2
Cc1cccc2c1-c1sc(C(=O)N3CCCCC3)cc1CO2,1,2,-11%,27,88*
CCOC(=O)C(Cc1ccccc1)C(=O)Nc1cccc(C)c1 (stereo not given),0,-15,-8%,3,85*
